Screening results (PubChem BioAssay)
KB-V1 MDR tox: qHTS assay for MDR1-selective chemotherapeutics: Primary screen using the drug-selected MDR subline cells KB-V1 | KB-V1 MDR cells viability, CellTiter-Glo, 72 h | Potency, µM (highest dose often 46.1 µM), hits mostly cytotoxic | 400,000 compounds, 3.4% hits; further: on the % scale 0 is the no-effect control and ±100 the full control effect; nearly all actives have a fitted effect of over 60% in size
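In this primary screen, KB-V1 cells overexpressing P-gp are incubated with library compounds (lowest to highest concentration) for 72 h at 37 degrees C before a luminescent ATP viability read.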
HT1080-NT tox: qHTS for induction of synthetic lethality in tumor cells producing 2HG: qHTS for the HT-1080-NT fibrosarcoma cell line. HT-1080-NT fibrosarcoma viability, CellTiter-Glo ATP luminescence, 48 h. 360,000 compounds, 1.6% hits. Potency, µM (series often up to 46.1 µM), for inactives: at the highest dose activity, negative = less viability, most hits filed as cytotoxic. AID 686970, 2013;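 further: NT is the 2HG producing partner of a matched IDH1 knockdown line; 0% = DMSO-treated cells and -100% = media-only wells without cells; nearly all actives have a fitted effect of over 55% in size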
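Viability by CellTiter-Glo luminescence after 48 h compound exposure at 37C of HT-1080-NT cells (750/well, RPMI, 5% FBS). % activity scaled between DMSO wells and medium-only wells, then curve-fitted and categorized by curve class.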
MCF10A rerep: A quantitative high throughput screen for small molecules that induce DNA re-replication in MCF 10a normal breast cells; MCF 10A DNA re-replication, Hoechst nuclear intensity, 48 h; Potency, µM (doses to about 46.1 µM), inactives show at the highest dose activity, positive = re-replication, hits mostly activators; 350,000 compounds, 2.9% hits; AID 624296, 2012; further: % of control where 0% means no effect; nearly all actives have a fitted effect of over 50% in size
SW480 rereplic: A quantitative high throughput screen for small molecules that induce DNA re-replication in SW480 colon adenocarcinoma cells; AID 624297, 2012; Potency, µM (doses to about 46.1 µM), for inactives: top-dose re-replication activation, usual class: activators; 340,000 compounds, 1.8% hits; SW480 DNA re-replication, Hoechst DNA content imaging, 48 h; further: % of control where 0% means no effect; nearly all actives have a fitted effect of over 55% in size
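Treated cells incubate 48 hr (37 C, 5% CO2), are stained 40 min with Hoechst, and nuclear fluorescence is enumerated; a rise in nuclei with high DNA signal marks re-replication.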
HT1080 IDH1KD tx: qHTS for induction of synthetic lethality in tumor cells producing 2HG: qHTS for the HT-1080-IDH1KD cell line; HT-1080 IDH1 knockdown viability, ATP luminescence, 48 h; Potency, µM (series often up to 46.1 µM), for inactives: top-dose activity, negative = toxicity, usual class: cytotoxic; 360,000 compounds, 2% hits;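 further: 0% = DMSO wells and -100% = cell-free medium wells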
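Cytotoxicity counter-line: IDH1KD HT-1080, 48 h, CellTiter-Glo. Curves classed by r2, magnitude and activity.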
KB-3-1 cytotox: qHTS assay for MDR1-selective chemotherapeutics: Primary screen using the parental adenocarcinoma cell KB-3-1. Potency, µM (titrated, usually from 46.1 µM), usual class: cytotoxic. KB-3-1 viability, CellTiter-Glo ATP luminescence, 72 h. 400,000 compounds, 1.4% hits; further: on the % scale 0 is the no-effect control and ±100 the full control effect; nearly all actives have a fitted effect of over 60% in size
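Parental KB-3-1 adenocarcinoma cells in phenol-red-free DMEM with 10% FBS were pin-treated with compounds at several concentrations, incubated 72 h at 37 °C, and viability read by CellTiter-Glo luminescence; concentration-effect curves were fitted after normalization.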
Active calls of the source: *; i = inactive; u = inconclusive; x = no result shown; [ ] = remark or other dose. Most compounds without a hit are left out; they make up all but 8% or so of the library. The call rests on the fitted dose curve; in most records, active means well fitted curve in the direction sought with a large enough effect; inconclusive means small, poorly fitted or top-dose-only effect, or another doubt; inactive means no such curve, though single readings can be large; an effect the other way counts as inactive or inconclusive. Potency means the concentration at half of the fitted maximal effect.

SMILES | KB-V1 MDR tox | HT1080-NT tox | MCF10A rerep | SW480 rereplic | HT1080 IDH1KD tx | KB-3-1 cytotox
Cc1ccc(Sc2ccc(NC(=O)CCl)cc2)cc1C | u | -24.3% | u | u | -27.1% | u
CCN(c1ccccc1)S(=O)(=O)c1ccc(C(=O)Nc2nnc(-c3ccco3)o2)cc1 | i | u | 7.6% | 23.1µM* | u | i
Cc1ccc(-n2cc(CNCCn3nc(C)cc3C)c(-c3ccc(F)cc3)n2)cc1 | i | 20.6µM* | u | 18.4µM* | u | i
COc1ccc(NC(=S)N(CCc2c(C)[nH]c3ccc(C)cc23)Cc2cccs2)cc1 | u | -9.3% | -5.1% | 0.6% | u | u
O=C(CSCC(=O)Nc1ccccc1)N/N=C/c1c(O)ccc2ccccc12 | u | 3.16µM* | u | u | 1.58µM* | u
CNC(=O)c1cc(S(=O)(=O)Nc2ccc(C)cc2C)ccc1C | i | -1.1% | 9.5% | -4.9% | -10.1% | i
CC(C)C[C@H](NC(=O)N1CCn2c1nc1ccccc12)C(=O)NC1CCCCC1 | i | -2.1% | -2.7% | -11.8% | 7.3% | i
CC(=O)N1CCN(C(=O)c2ccc(OC3CCN(CCc4ccccc4)CC3)cc2)CC1 | x | -1.0% | 1.8% | -0.2% | 1.9% | x
CC1CCCC=CC2CC(OC(=O)CN(C)C)CC2C(O)C=CC(=O)O1 (configuration not stated) | u | u | u | u | 0.0291µM* | 0.0082µM*
C=CCC[C@H](Cc1ccc(F)cc1)C(=O)OC[C@H](Cc1c[nH]c2ccccc12)NC(=O)[C@@H](CC=C)CC(=O)N[C@H](CO)Cc1ccccc1 | i | 20.6µM* | u | 3.8% | 18.4µM* | u
O=C1/C(=C\c2ccccc2)CCC/C1=C/c1ccccc1 | u | u | 14.6µM* | u | u | u
CCCCOC(=O)NC1CCc2cc(OC)c(OC)c(OC)c2-c2ccc(SC)c(=O)cc21 (configuration not stated) | 0.291µM* | 0.0082µM* | u | u | 0.0092µM* | 0.146µM*
CS(=O)(=O)c1ccc2nc(NC(=O)Nc3ccc(Cl)c(Cl)c3)sc2c1 | i | u | -2.3% | -2.9% | -4.0% | i
CC(C)c1ccc(-n2nc3ccc(N)cc3n2)cc1 | i | -18.5% | 23.1µM* | 23.1µM* | -10.9% | i
CCc1ccccc1NC(=O)C(CC)Sc1nc2cc3c(cc2c(=O)n1Cc1ccco1)OCO3 (configuration not stated) | 3.66µM* | -2.9% | 6.51µM* | 14.6µM* | -1.6% | u
N#Cc1c(NC(=O)c2cc(C3CC3)on2)sc2c1CCC2 | i | u | 3.26µM* | 20.6µM* | u | 13µM*
CCN1CCN(CCCNC(=O)c2ccc(/C=C3/Sc4ccccc4N(Cc4ccccc4F)C3=O)cc2)CC1 | i | 18.4µM* | 14.6µM* | 16.4µM* | 14.6µM* | u
Cc1ccc(N(CC(=O)NC2CCCCCC2)S(=O)(=O)c2c(C)nn(C)c2C)cc1 | 9.2µM* | 9.9% | 24.6% | -1.8% | 5.0% | i
CCCNC(=O)C(Cc1ccccc1)NC(=O)c1ccccn1 (configuration not stated) | i | 3.2% | 2.7% | -5.4% | 16.9% | u
COc1ccccc1NS(=O)(=O)c1cc(NC(=O)CCC(=O)c2cccs2)ccc1Cl | i | -12.1% | 1.2% | -1.7% | -18.9% | i
CC(CC(=O)c1ccc(F)cc1)N1CCN(c2ccccc2)CC1 (configuration not stated) | u | 0.2% | 26.4% | u | 2.6% | i
CCn1nc(NC(=O)C(C)(C)C)c2cc3cccc(C)c3nc21 | i | -0.3% | 6.51µM* | u | -3.8% | i
